Screening results: PubChem, National Center for Advancing Translational Sciences (NCATS)
JMJD2A Tudor inh: JMJD2A Tudor domain (human) inhibition | O75164 | AlphaScreen JMJD2A-Tudor / H3K4me3 peptide binding | Potency, µM (highest dose often 114 µM), without a hit: at the top dose activity change, negative = inhibition, actives largely listed as inhibitors | 390,000 compounds, 4.4% hits | AID 504339; note: % is set by controls: 0 for no effect and ±100 for the full control effect; nearly all actives have a fitted effect of over 50% in size
G9a block: G9a (human) methyltransferase inhibition | Q96KQ7 | G9a H3K9 monomethylation, AlphaScreen, 2 h | Potency, µM (series often up to 102 µM), for inactives: at the top dose activity, negative = inhibition, hits mostly inhibitors | 350,000 compounds, 8.8% hits; note: % is set by controls: 0 for no effect and ±100 for the full control effect; nearly all actives have a fitted effect of over 75% in size
Target sequence (Q96KQ7 913-1193 limits assumed): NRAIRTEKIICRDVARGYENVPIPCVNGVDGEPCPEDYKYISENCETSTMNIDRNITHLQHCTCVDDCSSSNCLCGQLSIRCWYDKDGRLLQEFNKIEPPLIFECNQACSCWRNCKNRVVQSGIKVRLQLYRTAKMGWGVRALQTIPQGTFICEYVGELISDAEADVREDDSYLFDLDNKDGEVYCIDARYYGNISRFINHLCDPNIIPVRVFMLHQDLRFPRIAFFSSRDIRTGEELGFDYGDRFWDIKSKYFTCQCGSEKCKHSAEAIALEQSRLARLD
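Methyltransferase reactions run at room temperature for 2 h (20 nM enzyme, 500 nM biotin-H3K9 peptide, 20 uM SAM) after a 15 min compound preincubation; product detected by AlphaScreen beads and anti-H3K9me1 antibody.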
BAZ2B inh: blocks human BAZ2B; Q9UIF8; AlphaScreen BAZ2B-H3K14Ac peptide displacement; Potency, µM (titrated, usually from 114 µM), for inactives: at the top dose activity change, negative = inhibition, hits mostly inhibitors; 360,000 compounds, 4.4% hits; note: % is set by controls: 0 for no effect and ±100 for the full control effect; nearly all actives have a fitted effect of over 60% in size
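Protein-peptide AlphaScreen: BAZ2B 50 nM, b-H3K14Ac 50 nM, 1x PBS pH 7.4 + 0.01% Tween-20. Preincubation 30 min RT; cpd 30 min RT (top 110 uM); beads 20 min RT, light-protected.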
VDR inhibitor: vitamin D3 receptor (human) inhibition; P11473; VDR-SRC2-3 peptide fluorescence polarization, 2 h; Potency, µM, without a hit: max response, negative = inhibition, most hits filed as inhibitors; 400,000 compounds, 0.93% hits; note: % is set by controls: 0 for no effect and ±100 for the full control effect
Target sequence (P11473 whole entry, looked up): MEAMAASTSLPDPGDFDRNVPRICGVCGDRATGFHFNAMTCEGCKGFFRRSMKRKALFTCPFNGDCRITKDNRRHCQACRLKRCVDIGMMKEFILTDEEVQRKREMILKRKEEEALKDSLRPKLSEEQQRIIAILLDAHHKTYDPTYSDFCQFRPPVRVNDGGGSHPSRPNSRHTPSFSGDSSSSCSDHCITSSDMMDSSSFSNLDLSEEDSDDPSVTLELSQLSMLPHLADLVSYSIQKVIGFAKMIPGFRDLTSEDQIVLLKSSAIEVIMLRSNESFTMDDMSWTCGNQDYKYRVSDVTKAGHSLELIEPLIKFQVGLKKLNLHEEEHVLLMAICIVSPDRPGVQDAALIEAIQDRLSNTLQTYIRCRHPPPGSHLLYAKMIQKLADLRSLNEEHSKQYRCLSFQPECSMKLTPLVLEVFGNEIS
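Signal is fluorescence polarization, reporting how far test compounds block the interaction of VDR with the SRC2-3 coregulator peptide after a 2 h room-temperature incubation.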
HP1b chromo inh: blocks HP1-beta chromodomain binding to methylated histone tails; AID 540317; Potency, µM (doses to about 114 µM), without a hit: at the top dose activity change, negative = inhibition, most hits filed as inhibitors; AlphaScreen HP1-beta / biotin-H3K9me3 peptide binding; 390,000 compounds, 0.56% hits; note: nearly all actives have a fitted effect of over 70% in size
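Compound inhibition of the preformed complex between 50 nM HP1-beta and 50 nM biotinylated H3K9me3 peptide was read by AlphaScreen. Buffer was PBS pH 7.4 with 0.01% Tween-20. Incubations ran 30 min at room temperature, with 10 ug/mL donor/acceptor beads.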
PLK1 PBD inh: blocks phosphopeptide binding to human PLK1 polo-box domain | 360,000 compounds, 2.8% hits | Plk1 PBD binding of FITC phosphopeptide, fluorescence polarization | Potency, µM, inactives show max response, negative = inhibition, most hits filed as inhibitors | AID 720504 | P53350; note: series mostly up to about 57 µM; % is set by controls: 0 for no effect and ±100 for the full control effect; nearly all actives have a fitted effect of over 65% in size
The depositor's hits bear a star; ? = inconclusive; . = no result given; ! = repeats disagree; [ ] = remark or other dose. Compounds with a hit are over-represented: about 11% of the library has one in this group of screens. Calls come from the whole dose curve; as a rule, active = well fitted curve in the direction sought with a large enough effect; inconclusive = small, poorly fitted or top-dose-only effect, or another doubt; inactive = no such curve, though single readings can be large; an effect the other way counts as inactive or inconclusive. Potency is the fitted concentration of half-maximal effect.

SMILES	JMJD2A Tudor inh	G9a block	BAZ2B inh	VDR inhibitor	HP1b chromo inh	PLK1 PBD inh
Oc1ccc2ccccc2c1/C=N/c1nccs1	-13%[57.1 µM]	?	?	-3%	-17%	19µM*
CC(=O)C1=C(C)NC(=O)NC1c1ccc(OC2CCCC2)cc1 (stereo unspecified)	-8%	5%[12.7 µM]	7%	0%	23%	6%
CCSc1nc2ccc(N3C(=O)C4C5C=CC(C5)C4C3=O)cc2s1 (stereo unspecified)	-13%[57.1 µM]	11µM*	3%	-16%	-4%	?
CCCC[C@@H]1CCCO[C@@](C(=O)NCCOC)(C(F)(F)F)C1	-14%	.	.	-9%	26%	.
Cc1[nH]c(=O)c(C#N)c(C)c1Cl	-5%	22%[59 µM]	-1%	-10%	45%	4%
CCCCN(CCCNC(=S)NCCCc1cnc[nH]1)c1ccc(Br)cn1	50µM*	.	.	.	.	.
CCN1C(=O)CC(C(=O)Nc2ccc(OC)cc2)SC1=Nc1ccc(C)c(C)c1 (stereo unspecified)	-4%	-3%[59 µM]	6%	-7%	26%	.
CC1CCN(CCCn2c(=S)[nH]c3c(sc4ccccc43)c2=O)CC1	?	8.9µM*	-25%	-14%	1%	-8%
COC(=O)[C@@]12CCCN1[C@H](c1ccc(-c3ccccc3)cc1)[C@H]1C(=O)N(C)C(=O)[C@H]12	79µM*	15%[2.33 µM]	-13%	6%	7%	-13%
CCOc1cc(C(=O)Nc2ccc3oc(-c4ccc(CC)cc4)nc3c2)cc(OCC)c1OCC	-9%	-31%[59 µM]	-12%	-11%	21%	.
O=C(COC(=O)/C=C/c1ccc(Cl)cc1)NCCN1C(=O)CSC1=O	?	-26%	-12%	-23%	?	17µM*
NC(=O)C1CCN(Cc2nc3ccccc3c(=O)[nH]2)CC1	3.2µM*	?	-35%	5%	6%	1%
Cc1ccc(C)c(NS(=O)(=O)c2ccc3[nH]c(=O)oc3c2)c1	-28%	45µM*	79µM*	-14%	-10%	-14%
CCOC(=O)N1CCC(N(CCN(C)C)C(=S)Nc2cc(Cl)ccc2C)CC1	-10%	-34%	-19%	-18%	34%	?
CCOc1ccc(CN2CCc3nc(N4CCN(c5ccccn5)CC4)ncc3C2)cc1OC	89µM*	?	79µM*	7%	17%	.
O=c1c2cc(Cl)ccc2nc(-c2ccccc2)n1O	?	-29%	79µM*	15%	-1%	-1%
Cc1ccc(C(=O)c2oc3ccccc3c2NC(=O)c2cc(-c3ccccc3)on2)cc1	2%	5%[59 µM]	-2%	-5%	56%	.
CCN(Cc1ccccc1)C(=O)c1[nH]c2ccc(OC)cc2c1C	-12%	0%	-14%	3%	23%	-4%
Oc1ccc2ccccc2c1C=Nc1ccccc1Br	?	.	?	6%	?	-23%
COc1ccc(CCN2C(=O)/C(=C\c3ccco3)SC2=S)cc1OC	-30%	45µM*	8.9µM*	11%	-22%	-11%
Cc1cc(OC(C)C(=O)N2CCC(c3nc4ccccc4o3)CC2)ccc1Cl (stereo unspecified)	?	-1%[59 µM]	-1%	1%	34%	.
COC(=O)c1[nH]c2c(c1C)C(=O)CC(c1ccc(OC)c(OC)c1)C2 (stereo unspecified)	-14%	6%	-19%	-5%	17%	-1%
O=C(O)c1ccc(N/N=C/c2ccc3c(c2)OCO3)cc1	-16%	.	-22%	7%	22%	0%
COc1cc(Cl)c(C)cc1NC(C)C(=O)Nc1cc(C(F)(F)F)ccc1N1CCOCC1 (stereo unspecified)	-27%	-7%[59 µM]	?	1%	8%	2%
CC1CC(C)CN(C(=O)c2ccc(-c3ccc([N+](=O)[O-])cc3)o2)C1 (stereo unspecified)	45µM*	11µM*	35µM*	?	?	-23%
SMILES	JMJD2A Tudor inh	G9a block	BAZ2B inh	VDR inhibitor	HP1b chromo inh	PLK1 PBD inh
CN(C)c1ccc(C(CNC(=O)c2cccc(C(F)(F)F)c2)N2CCCC2)cc1 (stereo unspecified)	?	-39%[59 µM]	?	-9%	-12%	.
CN(C)CCNC(=O)c1ccc2c(c1)N(Cc1c(F)cccc1Cl)C(=O)c1ccccc1S2	?	16µM*	.	-19%	-5%	.
Cc1ccccc1-c1nc(SCc2cccnc2)c2c(=O)n(C)c(=O)n(C)c2n1	-11%	56µM*	-14%	0%	6%	-5%
C[C@@H]1CN([C@@H](C)CO)C(=O)CCCn2nncc2CO[C@H]1CN(C)S(=O)(=O)c1cccc(F)c1	.	.	.	.	.	-15%
CCOC(=O)Cc1ccc(NCc2ccc(Cl)cc2)cc1	?	50µM*	?	?	9%	-7%
Cc1cc(OCc2cccc(Cl)c2)c(C)cc1CN1CCOCC1	30%	.	16%	8%	113%	1%
CCC(C(=O)NCc1cccnc1)n1nc(C)n2c(cc3occc32)c1=O (stereo unspecified)	2%	-11%	-10%	-4%	37%	1%
Cc1cc(NCCCCCCCNc2cc(C)nc3cc([N+](=O)[O-])ccc23)c2ccc([N+](=O)[O-])cc2n1	56µM*	.	.	87%	71µM*	1%
CCCCN1CCc2nc(N3CCN(c4ncccn4)CC3)ncc2C1	79µM*	18µM*	56µM*	12%	20%	.
O=C(COc1ccc2c3c(c(=O)oc2c1)CCC3)N[C@@H](Cc1ccccc1)C(=O)O	-23%	-5%[12.7 µM]	4%	-3%	9%	-2%
Cc1ccc(C(C)C)cc1OCCCCN1CCCC1	18µM*	10µM*	50µM*	6%	?	-1%
CN(C1CCCCC1)S(=O)(=O)c1ccc2c(c1)c(=O)c(C(=O)NCCc1ccc(Cl)cc1)cn2C	-3%	-31%[59 µM]	.	3%	28%	.
CCOC(=O)N1CCN(CC(O)COc2ccccc2C(C)C)CC1 (stereo unspecified)	-8%	11%[0.501 µM]	-12%	8%	18%	-1%
O=C(CCCCCn1c(SCc2ccncc2)nc2ccccc2c1=O)NCc1ccco1	25µM*	?	50µM*	-7%	1%	-27%
O=C(c1ccccc1Cl)N1CCN(S(=O)(=O)c2cccs2)CC1	-7%	24%	-10%	-3%	21%	0%
CCOc1cc(/C=C2\SC(=O)N(CC(=O)Nc3ccccc3F)C2=O)cc([N+](=O)[O-])c1O	-20%[11.4 µM]	16µM*	40µM*	?	35µM*	24µM*
COc1ccc(C(=O)Nc2ccc(Nc3ccccc3)cc2)cc1[N+](=O)[O-]	35µM*	?	?	-3%	?	-11%
COc1ccc(Cc2c(C(C)(C)C)nc3ccc(Cl)cn23)c(C)c1	.	.	.	.	.	4%
COc1cccc(-c2csc(NC3OC(=O)c4c3ccc(OC)c4OC)n2)c1 (stereo unspecified)	-20%	.	79µM*	-13%	3%	-14%
O=C(Nc1ccc2ccccc2c1)C(=O)C1C(=O)Nc2ccccc21 (stereo unspecified)	.	.	-2%	.	.	.
Cc1cc(C)c2sc(N(CCN(C)C)C(=O)c3ccc4ccccc4c3)nc2c1	22µM*	35µM*	?	-17%	-26%[57 µM]	-10%
N#Cc1nc(COc2ccccc2)oc1N1CCCCCC1	?	45µM*	35µM*	-10%	?	1%
